# Results from PubChem BioAssay AID1347383 (Zoeller Lab, School of Medicine, Boston University, 2020).
# Calls of active or inactive are those of the source.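 How the source made its calls: active means cell survival after UV exposure 2 SD above solvent-only control wells at 10 µM, confirmed on one or two repeats; inactive means the rest.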
# Assay: protection of CHO cells from pyrene-fatty acid UV killing, primary screen, phospholipid biosynthesis inhibitor project, ZR-82 cells, Analyticon library, screen 2 (AID 1347383);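 further: survival reflects blocked phospholipid synthesis cutting uptake of the phototoxic fatty acid; compound and fatty acid exposure 3 h then viability read next day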
# Conditions: ZR-82 CHO cells, CellTiter Blue, at 10 µM, peroxisome-deficient CHO-K1 variant, with DGAT-1, DGAT-2 and ACAT inhibitors
row,Compound,outcome
1,CCC1CN2CCc3cc(OC)c(OC)cc3C2CC1CC1NCCc2cc(OC)c(OC)cc21 (stereo not given),inactive
2,CC1=C(CCCCC(=O)O)COC1=O,inactive
3,O=C1NC(Cc2ccccc2)C(=O)N2CCCC12 (stereo not given),inactive
4,O=C(/C=C(O)/C=C/c1ccc(O)cc1)/C=C/c1ccc(O)cc1,inactive
5,C/C(=C\C(=O)C[C@]12C(=O)O[C@]3(C)CC[C@H]1C[C@H]23)C(N)=O,inactive
6,CC(C)c1ccc2c(c1)[C@H](O)CC1[C@@](C)(C(=O)O)CCC[C@]21C (stereo not given in full),inactive
7,C=C1CCC2OC(=O)C(C)=C2C2C1C13OC1(CC(C)C3=O)C1OC21C (stereo not given),inactive
8,C/C=C/C=C/C(=O)N1CC[C@]23c4ccccc4N[C@H]4N(C)c5cccc6c5[C@]42CCN([C@H]6C2OC2(C)C)[C@H]13 (stereo not given in full),inactive
9,Nc1ccn(C2CC(O)C(CO)O2)c(=O)n1 (stereo not given),inactive
10,CCC(C)C(=O)OC1CCC=C2C=CC(C)C(CCC(O)CC(O)CC(=O)OC)C21 (stereo not given),inactive
11,COc1c(OC)c(O)c2c3c(cc4ccccc42)NC(=O)c13,inactive
12,CC(=O)c1ccc(O[C@@H]2O[C@H](CO)[C@@H](O)[C@H](O)[C@H]2O)cc1,inactive
13,CC(C)=CCC/C(C)=C/Cc1c(O)c(CC=C(C)C)c2oc3ccc(O)cc3c(=O)c2c1O,inactive
14,COc1cc(/C=C/c2cc(O)cc(O)c2)ccc1O,inactive
15,COc1c(C(=O)CC(=O)c2ccccc2)ccc2occc12,inactive
16,C=C1C=CC(C(C)C)CCC(=C)C(O)CC1 (stereo not given),inactive
17,CC1=CC2=C(C=O)C(=O)[C@](C)(O)[C@@H](O)C2=CO1,inactive
18,CC1(O)CCC2C(C3C1CCC3(C)O)C2(C)C (stereo not given),inactive
19,C=CC(C)(C)c1cc2cc(CC(O)C(C)(C)O)c(OC)cc2oc1=O (stereo not given),inactive
20,C=CC(C)(C)c1cc2cc3c(cc2oc1=O)OC(C(C)(C)OC(C)=O)C3 (stereo not given),inactive

row,Compound,outcome
1,CC1(C)C2CC[C@]3(C)C(C(=O)C=C4[C@H]5C[C@@](C)(C(=O)O)CC[C@]5(C)CC[C@]43C)[C@@]2(C)CC[C@@H]1O (stereo not given in full),inactive
2,CC12CCC3C1C(c1c(cc(O)c(C(=O)c4ccccc4)c1O)O2)C3(C)C (stereo not given),inactive
3,COc1c2c(nc3occc13)C(CC=C(C)C)(OC)C(O)CC2 (stereo not given),inactive
4,CC(=O)CCCCCCCCNC(C)=O,inactive
5,C[C@H](O)c1nc2ccccc2c(=O)[nH]1,inactive
6,COc1cc(C(=O)/C(C)=C(\C)C(=O)c2ccc(O)c(OC)c2)ccc1O,inactive
7,COc1cc(C2OC(c3ccc(O)c(OC)c3)C(C)C2C)ccc1O (stereo not given),active
8,CC1(C)C=Cc2c(c3ccccc3[nH]c2=O)O1,inactive
9,Nc1ccccc1CCCCCCC(=O)O,inactive
10,CC(=O)NC1C=CC(CCC(NC(C)=O)C(=O)O)C=C1 (stereo not given),inactive
11,O=C1CCC(=O)NCCCCCN(O)C(=O)CCC(=O)NCCCCCN(O)C(=O)CCC(=O)NCCCCCN1,inactive
12,COc1c2c(c(OC)c3oc(=O)ccc13)OC(C)(C)C(O)C2O (stereo not given),inactive
13,Cc1cc(O)cc2c(=O)oc(CC(C)O)cc12 (stereo not given),inactive
14,C[C@H]1C=CC2=CCCC[C@@H]2[C@H]1CC[C@@H]1C[C@@H](O)CC(=O)O1,inactive
15,O=C1CC(c2ccc(O)cc2)Oc2cc(O)cc(O)c21 (stereo not given),inactive
16,C/C=C(/C)C(=O)OC1C(OC2(C)CCC3C(C4C(C)CCC42)C3(C)C)OC(C)C(O)C1O (stereo not given),inactive
17,CCCCCCCCC(=O)/C=C/C=C/C(=O)CCCC(=O)O,inactive
18,O=C1CC(c2ccc(O)cc2)Oc2ccccc21 (stereo not given),inactive
19,CC(C)c1ccc2c(c1)CCC1[C@](C)(C(=O)O)CCC[C@]21C (stereo not given in full),inactive
20,COc1cc2ccc3c(c2cc1OC)N(C)Cc1c(OC)c(OC)cc(OC)c1-3,inactive
